Some test systems named below: T-47D breast; BT-549 breast; MDA-MB-435 melanoma; SW-620 colon; MCF7 breast; HCT-116 colon; HCC-2998 colon; KM12 colon.
Assay in all cases: NCI-60 one-dose screen, 48 h (100 = growth as untreated, 0 = no growth, -100 = all killed)
What all share (details): 10 µM unless noted

This is part of a sample that, as a whole, favours compounds with a hit. Of some 83,000 tested, about 20% had one in any assay.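 Activity criterion: percent growth below 10, measured after cells in 96-well plates were exposed to a single compound concentration for 48 hours.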 Unmarked numbers belong to inactive results. The source made the active and inactive calls.

Regarding `CN(C)c1ccc(C(=O)c2ccc(N(C)C)c(N)c2)cc1N`, the growth in the test on T-47D breast is 21.9%; with BT-549 breast it was 31.9%; with MDA-MB-435 melanoma it was -32.1% (active); in the test with SW-620 colon, 10.2%; with MCF7 breast, 15%; with HCT-116 colon it was 23.6%. Also, the values for the growth in the test on HCC-2998 colon and in the test on KM12 colon were 86.1% and 17.7%, respectively.

`C=CC(=O)N[C@H](Cc1ccc(-c2cc(Cl)cc(Cl)c2)cc1)[C@H](O)[C@@H](O)C(=O)O`: the growth in the test on T-47D breast was 90%; in the test on BT-549 breast, 87.4%; with MDA-MB-435 melanoma it was 102%; with SW-620 colon it was 98.1%; with MCF7 breast, 87%; in the test on HCT-116 colon it was 75.5%. Further, the growth with HCC-2998 colon was 109%; in the test with KM12 colon it was 99.3%.

Turning to `Fc1ccc(NCc2nnc(-c3ccc(Cl)cc3)o2)cc1`, the growth in the test on T-47D breast is 57%; in the test on BT-549 breast it was 77.8%; with MDA-MB-435 melanoma, 94.8%; with SW-620 colon it was 90.4%; in the test with MCF7 breast, 55.2%; in the test with HCT-116 colon it was 53.7%. The growth with HCC-2998 colon is 98%; in the test on KM12 colon it was 84.8%.

Take `Cc1cc(N2CCCC2)nc(N(CCNc2ccnc3cc(Cl)ccc23)Cc2ccco2)n1`: the growth in the test on T-47D breast is 12.4%; with BT-549 breast it was 22.3%; in the test with MDA-MB-435 melanoma, 44%; in the test on SW-620 colon it was 25.5%; in the test with MCF7 breast, 17.9%; in the test on HCT-116 colon, -50.9% (active). In addition, the growth with HCC-2998 colon was 76.6%; in the test with KM12 colon it was 50%.

In the case of `CCN1CCN(C(=O)[C@@]2(C)CC[C@]3(C)CC[C@]4(C)C(=CC(=O)[C@@H]5[C@@]6(C)CC[C@H](OCCC#N)C(C)(C)[C@@H]6CC[C@]54C)[C@@H]3C2)CC1`, the growth in the test on T-47D breast is 66%; with BT-549 breast it was 79%; in the test on MDA-MB-435 melanoma, 81.5%; in the test on SW-620 colon, 97.9%; in the test with MCF7 breast, 78.2%; with HCT-116 colon, 80.6%. Besides, the growth in the test on HCC-2998 colon was 101%; with KM12 colon it was 98.5%.

For the compound `COc1cc(C(=O)/C=C/c2cc(-c3ccc4c(c3)OCO4)n[nH]2)cc(OC)c1OC`, the growth in the test with T-47D breast is 19.7%; in the test on BT-549 breast, -11.2% (active); in the test with MDA-MB-435 melanoma, 40%; in the test on SW-620 colon, -15.1% (active); in the test with MCF7 breast, 6.06% (active); in the test with HCT-116 colon, 6.54% (active). For the same compound, the results for the growth in the test on HCC-2998 colon and in the test on KM12 colon were 85.4% and 1.81% (active), respectively.

Take `c1ccc(-c2nc(Nc3ccc(-c4nc5ccccc5[nH]4)cc3)nc(N3CCOCC3)n2)cc1`: the growth is -62.3% (active) with T-47D breast; 33.7% with BT-549 breast; -81.1% (active) in the test with MDA-MB-435 melanoma; -82.9% (active) in the test on SW-620 colon; -76.2% (active) in the test with MCF7 breast; -81.5% (active) with HCT-116 colon. The growth in the test with HCC-2998 colon is -80.7% (active); in the test on KM12 colon it was -76.6% (active).

Take `CCOc1ccc(NC(=O)c2ccccc2-c2ccccc2C(=O)O)cc1`: the growth in the test on T-47D breast was 103%; in the test on BT-549 breast, 108%; in the test with MDA-MB-435 melanoma, 104%; in the test on SW-620 colon, 107%; in the test with MCF7 breast it was 97.4%; with HCT-116 colon, 103%. Moreover, the growth was 103% in the test with HCC-2998 colon and 110% with KM12 colon.

With `O=C1c2cccc3cccc(c23)C(=O)N1CC#Cc1ccc2c3c(cccc13)C(=O)N(CCO)C2=O`, the growth in the test on T-47D breast is 98.2%; with BT-549 breast it was 86.4%; in the test with MDA-MB-435 melanoma, 92.7%; with SW-620 colon, 92.2%; in the test on MCF7 breast, 106%; with HCT-116 colon, 78.4%. Moreover, the growth in the test on HCC-2998 colon was 106%; in the test with KM12 colon, 101%.

As for `COc1ccc2c3c(c4ccccc4cc13)C(=O)N(CCN(C)CCN)C2=O`, the growth was 6.79% (active) in the test on T-47D breast; 26.1% in the test with BT-549 breast; -92.6% (active) in the test with MDA-MB-435 melanoma; -66.5% (active) in the test with SW-620 colon; -88.2% (active) with MCF7 breast; -94.8% (active) with HCT-116 colon. In addition, the growth in the test with HCC-2998 colon is -80.2% (active); with KM12 colon it was -68.6% (active).

As for `C=C1C(=O)O[C@H]2[C@H]1CC/C(COC(=O)NCc1c[nH]c3ccccc13)=C\CC[C@@]1(C)O[C@@H]21`, the growth in the test on T-47D breast was 37.8%; in the test with BT-549 breast, 50.7%; in the test with MDA-MB-435 melanoma it was 46.9%; in the test with SW-620 colon, 2.62% (active); in the test with MCF7 breast, 17.1%; in the test with HCT-116 colon, -12.3% (active). Besides, the growth is 97.9% in the test on HCC-2998 colon and 96.9% with KM12 colon.

Take `COc1cccc(-c2nn(-c3ccccc3)cc2-c2ccnc(NCCNS(=O)(=O)c3ccc(C(F)(F)F)cc3)c2)c1`: the growth in the test on T-47D breast is 3.99% (active); with BT-549 breast, -29.3% (active); in the test with MDA-MB-435 melanoma it was 13.2%; with SW-620 colon, 28.4%; with MCF7 breast, 11.1%; with HCT-116 colon, 14.7%. Besides, the growth in the test on HCC-2998 colon was 13.7%; in the test with KM12 colon, 14.7%.

With `c1cc(N2CCCC2)c2nc(-c3[nH]ncc3Nc3ncnc4[nH]ccc34)[nH]c2c1`, the growth was 0.99% (active) in the test on T-47D breast; -37% (active) with BT-549 breast; -80.8% (active) in the test with MDA-MB-435 melanoma; 2.01% (active) with SW-620 colon; -23% (active) with MCF7 breast; -9.45% (active) in the test on HCT-116 colon. Further, the growth was -30.4% (active) in the test on HCC-2998 colon and -20.4% (active) in the test with KM12 colon.

`O=C1CCN2C(=O)Nc3ccccc3C2C1` (stereo not given): the growth in the test with T-47D breast was 100%; in the test on BT-549 breast, 109%; in the test on MDA-MB-435 melanoma it was 97.5%; in the test with SW-620 colon, 99.8%; in the test with MCF7 breast, 95.3%; in the test with HCT-116 colon, 98.6%. Moreover, the figures for the growth with HCC-2998 colon and with KM12 colon were 100% and 106%, respectively.

As for `CCSc1ncnc2c1ncn2C1OC(CO)C(O)C1O` (stereo not given), the growth with T-47D breast is 29.1%; in the test with BT-549 breast it was 49%; in the test on MDA-MB-435 melanoma, 24%; in the test on SW-620 colon it was 28.4%; with MCF7 breast, 19.2%; with HCT-116 colon, 12%. In addition, the values for the growth with HCC-2998 colon and with KM12 colon were 8.16% (active) and 11.8%, respectively.
